This is part of a sample that, as a whole, favours compounds with a hit. Of some 83,000 tested, about 20% had one in any assay.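 Interpretation: 100, growth as untreated; towards 0, rising growth inhibition; 0, no net growth; 0 to -100, cell death. Compounds scoring below 10 were considered active.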 Activity calls are given as the source filed them.

The test deals with A549/ATCC NSCLC. Nature of the test: NCI-60 one-dose screen, 48 h (100 = growth as untreated, 0 = no growth, -100 = all killed). To be noted: 10 µM unless noted. How it is done: Growth inhibition of the A549/ATCC human Non-Small Cell Lung tumor cell line is measured as a screen for anti-cancer activity. Cells are grown in 96 well plates and exposed to the test compound for 48 hours. Compounds are tested at a single concentration, which is 10^-5 M for most compounds. The reported endpoint is percent growth (GI% or GIPRCNT), where numbers from 0 - 100% represent growth inhibition, and numbers from -100% - 0 represent cell death. For example, a value of 40 represents 60% growth inhibition. A value of 0 means no net growth occurred over the course of the experiment. A value of -40 indicates 40% of cells at the beginning of the experiment died by the end of the experiment. A value of -100 means all cells are dead at the end of the experiment.
NCI-60 Human Tumor Cell Lines Screen was performed using the standard one-dose NCI protocol, which is described in more detail at https://dtp.cancer.gov/discovery_development/nci-60/default.htm.
Compounds with GIPRCNT values below 10 were considered active. Activity score was based on GIPRCNT using the following formula: […]
Score is 0 for GIPRCNT values of 100 or above, 50 for GIPRCNT values of 0, and 100 for GIPRCNT values of -100.
Consider `c1csc(-c2ccc(CNc3c4ccccc4nc4ccccc34)cc2)c1`, for which the growth is 26.7% (inactive).
The result for `O=C(CSc1oc(-c2ccccc2)nc1S(=O)(=O)c1ccccc1)Nc1ccc(F)cc1` reads 76.9% (inactive); that for `CCN(CC)CCn1c2ccc(O)cc2c2sc3cc(O)ccc3c(=O)c21`, 21.6% (inactive); that for `Cn1ccnc1C(=O)/C=C/c1ccc(C(=O)Nc2ccccc2O)cc1`, 31.2% (inactive).
The result for `Nc1nc(N)c(-c2ccc(Cl)c(Cl)c2)c(CBr)n1` reads 27% (inactive); that for `CN(C)Cc1ccc(O)c(C(=O)O)c1`, 109% (inactive).
The result for `CCCCCC(/C=N\NC(=S)N/N=C/C(=C/c1ccccc1)CCCCC)=C\c1ccccc1` reads 74.8% (inactive).
As to `O=C(OC(CO)C(=O)NC12CC3CC(CC(C3)C1)C2)c1ccc(Cl)cc1` (stereo not given), the growth was 97.2% (inactive).
The same measure for `COc1ccc(-c2nc3cc(C(=O)NCc4ccccc4)ccc3n2C2CCCCC2)cc1`: 74% (inactive); for `O=C1c2c(c3c4ccccc4[nH]c3c3ccc4ccccc4c23)C(=O)N1CCN1CCOCC1`: 28.8% (inactive).
Take `S=c1sc2c(Cl)nc(-c3cccnc3)nc2n1-c1ccccc1`: the growth is 79.9% (inactive).
`Cc1ccc(C(=O)c2ccc(CC(=O)N/N=C/c3ccccc3O)n2C)cc1`: the growth was 86.1% (inactive).
The same measure for `Cc1cc(N2CCN(CC(=O)Nc3ccc4c(ccn4C)c3)CC2)nc(N2CCCCCC2)n1`: 85.3% (inactive).
The result for `N#Cc1c(-c2ccccc2)cc(-c2ccccc2)n(CCCC(=O)Nc2ccccc2N)c1=O` reads 57.4% (inactive).
The result for `CC1OC(n2c3ccccc3c3c4c(c5c6ccccc6[nH]c5c32)C(=O)N(CCN2CCCC2)C4=O)CC(O)C1O` (stereo not given) reads 15.3% (inactive); that for `CCCCCCC12CCC(=O)N1CCc1cncn12` (stereo not given), 95.3% (inactive).
`COc1ccc(NC(=O)c2sc3nc(C)c(C(=O)/C=C/c4ccccc4)cc3c2N)cc1`: the growth was 34% (inactive).
The result for `O=C(NNC(=O)c1ccc(NC(=O)c2ccccn2)cc1)Nc1ccc([N+](=O)[O-])cc1` reads 100% (inactive).
`O=c1[nH]c(-c2ccccc2)nc2sc3cc(O)ccc3c12`: the growth is 81.6% (inactive).
The same measure for `Cc1ccc2c(Cn3cc(CSc4nc5ccccc5o4)nn3)cc(=O)oc2c1`: 105% (inactive); for `COc1ccc2c(c1OC)CO[C@@H]2[C@H]1c2c(cc3c(c2OC)OCO3)CCN1S(=O)(=O)c1cn(C)cn1`: 21.2% (inactive).
In the case of `COc1ccc(C(=O)c2cc3c(N)c(C(=O)Nc4ccc(C)cc4)sc3nc2C)cc1`, the growth is 22.3% (inactive).
With `COc1ccc(-c2cc(-c3cccnc3)nc3sc4c(=O)[nH]c(-c5ccc(Cl)cc5)nc4c23)cc1OC`, the growth is 82.8% (inactive).
Regarding `CCOC(=O)c1cc(C)n(-c2ccc(C(=O)O)cc2)c1C`, the growth was 91.4% (inactive).
The same measure for `c1cc2c(ccc3[nH]c(-c4ccc5[nH]ncc5c4)c4c(c32)CCCC4)n1`: 32.5% (inactive); for `O=S(=O)(Nc1cc(F)cc(Cl)c1)c1ccc(-c2cnc(C3CC3)o2)cc1`: 47.3% (inactive).
As for `O=C(Nc1nc2cc(C(=O)N3CCN(C(c4ccccc4)c4ccccc4)CC3)ccc2o1)c1ccc(NC2CCCCC2)c([N+](=O)[O-])c1`, the growth is 56.1% (inactive).
The result for `COc1ccc(C(=O)/C=C/c2c(C(F)(F)F)nc3ccccn23)cc1OC` reads 43.1% (inactive); that for `COC(=O)/C=C1/SC(=Nc2ccc(C(F)(F)F)cc2)N(CCc2c[nH]c3ccc(O)cc23)C1=O`, 18.1% (inactive).
The result for `CCOC(=O)C1=C(c2ccccc2)N=C2SC=C(c3ccc(Cl)cc3)N2C1c1ccc(Cl)cc1` (stereo not given) reads 77% (inactive); that for `COCCn1cc(-c2nc(-c3cc4cccnc4[nH]3)cs2)c2cc(OC)ccc21`, 24.8% (inactive).
As for `Cc1c(O)cc(-c2cnc(Nc3ccccc3)s2)c(O)c1C`, the growth was 93.1% (inactive).
For `CN(C)c1ccc(-c2c(C#N)c(N)nn2C(=O)c2ccc(NC(=O)c3ccccn3)cc2)cc1`, the growth is 96.1% (inactive).
The result for `CC(C)c1ccc(C(=O)Nc2nc3ccc(O)c(CN(C)C)c3s2)cc1` reads 80.6% (inactive); that for `O=C1c2ccc3c4c5ccc(c24)C(=O)N1CCCOCCCCOCCCNCc1ccc(cc1)CNCCCOCCCCOCCCN(C3=O)C5=O`, -40.1% (active).
The result for `CSc1oc(C)nc1[P+](c1ccccc1)(c1ccccc1)c1ccccc1` reads 61.8% (inactive).
The same measure for `CC/C(=C(/c1ccc(Cl)cc1)c1ccc(OCCN(C)C)cc1)c1ccc(Cl)cc1`: 61.2% (inactive).
Consider `O=C(Nc1nc2ccc(C(=O)N3CCN(/C=C/c4ccccc4)CC3)cc2s1)c1ccc(NCCc2ccccc2)c([N+](=O)[O-])c1`, for which the growth was 55.2% (inactive).
The result for `COC(=O)Nc1nc2ccc(S(=O)c3ccccc3)cc2[nH]1` (stereo not given) reads 57.7% (inactive); that for `Cc1ccc(-c2nc(N3CCCNCC3)c3oc(-c4ccccc4)nc3n2)cc1`, -87.8% (active).

The record behind these values is PubChem BioAssay (NCI).
